Measurements: PubChem BioAssay (EPA / NIEHS)
Where “and” joins values, the source holds several entries; their conditions need not be identical. Equal entries are not always repeated. More than one record can exist for a structure, and the calls need not agree. Calls of active or inactive are those of the source. How the source made its calls: active means hit-call score of the fitted dose curve at least 0.9, where 1 is the maximum; inactive means score below 0.9.

What was measured:
[1] = read-out: Macrophage colony-stimulating factor (MCSF), CSF1 (gene 1435); assay: BSK_hDFCGF_MCSF: BioMAP Diversity Plus: hDFCGF Assay for Macrophage colony-stimulating factor (MCSF) Biomarker Activity (AID 2283060); conditions: primary human foreskin fibroblasts; actives raise or lower the signal
How it was run: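 Human foreskin primary fibroblasts were treated with test chemical for 24 h, and M-CSF was then measured by ELISA. Data were fitted bidirectionally against DMSO as the negative control and activity baseline.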

[2] = BSK_hDFCGF_SRB: Viability Assessment in the BioMAP Diversity Plus: hDFCGF Assay (AID 2283061); conditions: primary human foreskin fibroblasts;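 further: cells exposed to compound for 24 h before the read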
How it was run: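 Human foreskin primary fibroblasts were treated with compound and assessed 24 h after dosing. Total protein was measured by sulforhodamine B staining (0.1% SRB after 10% TCA fixation, 560 nm read) as a cytotoxicity marker, with bidirectional fitting against DMSO baseline.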

[3] = read-out: TIMP metallopeptidase inhibitor 1 (TIMP1), TIMP1 (gene 7076); assay: BSK_hDFCGF_TIMP1: BioMAP Diversity Plus: hDFCGF Assay for TIMP metallopeptidase inhibitor 1 (TIMP1) Biomarker Activity (AID 2283062); conditions: primary human foreskin fibroblasts; actives raise or lower the signal
How it was run: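 Primary human foreskin fibroblasts in the hDFCGF system were dosed with compound for 24 h, then TIMP-1 was measured by ELISA. Activity was fitted bidirectionally relative to DMSO control; parallel SRB staining assessed cytotoxicity.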

[4] = read-out: Monokine induced gamma interferon (MIG), CXCL9 (gene 4283); assay: BSK_hDFCGF_MIG: BioMAP Diversity Plus: hDFCGF Assay for Monokine induced gamma interferon (MIG) Biomarker Activity (AID 2283063); conditions: primary human foreskin fibroblasts; actives raise or lower the signal
How it was run: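 ELISA read-out of MIG from primary human dermal fibroblasts 24 h post-dosing. Gain or loss of signal fitted bidirectionally, DMSO as baseline.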

[5] = read-out: Matrix Metallopeptidase 1 (MMP1), MMP1 (gene 4312); assay: BSK_hDFCGF_MMP1: BioMAP Diversity Plus: hDFCGF Assay for Matrix Metallopeptidase 1 (MMP1) Biomarker Activity (AID 2283064); conditions: primary human foreskin fibroblasts; actives raise or lower the signal
How it was run: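 Primary human foreskin fibroblasts exposed to chemicals for 24 h; MMP1 measured by ELISA. Cytotoxicity tracked by SRB staining in parallel cultures; bidirectional fit relative to DMSO.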

[6] = read-out: Vascular cell adhesion molecule 1 (VCAM1), VCAM1 (gene 7412); assay: BSK_hDFCGF_VCAM1: BioMAP Diversity Plus: hDFCGF Assay for Vascular cell adhesion molecule 1 (VCAM1) Biomarker Activity (AID 2283065); conditions: primary human foreskin fibroblasts; actives raise or lower the signal;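 on AC50: VCAM-1 protein level quantified by ELISA after 24 h chemical exposure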
How it was run: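 Primary human foreskin fibroblasts (hDFCGF system) were dosed with chemical and VCAM-1 was measured by ELISA 24 h later. Bidirectional curve fitting used DMSO as negative control and activity baseline.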

[7] = read-out: Plasminogen activator inhibitor-1 (PAI1), SERPINE1 (gene 5054); assay: BSK_hDFCGF_PAI1: BioMAP Diversity Plus: hDFCGF Assay for Plasminogen activator inhibitor-1 (PAI1) Biomarker Activity (AID 2283066); conditions: primary human foreskin fibroblasts; actives raise or lower the signal
How it was run: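 Primary dermal fibroblasts (human foreskin), hDFCGF system; compound 24 h; PAI-1 by ELISA; bidirectional fit vs DMSO control.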

[8] = read-out: Intercellular Adhesion Molecule 1 (ICAM1), ICAM1 (gene 3383); assay: BSK_KF3CT_ICAM1: BioMAP Diversity Plus: KF3CT Assay for Intercellular Adhesion Molecule 1 (ICAM1) Biomarker Activity (AID 2283067); conditions: primary human keratinocytes with fibroblasts; actives raise or lower the signal
How it was run: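 Human keratinocyte plus foreskin fibroblast primary co-culture was exposed to chemical for 24 h. ICAM-1 was then quantified by ELISA, and the data were fit bidirectionally against DMSO as the negative control and baseline.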

[9] = read-out: Interferon-gamma inducible Protein 10 (IP10), CXCL10 (gene 3627); assay: BSK_KF3CT_IP10: BioMAP Diversity Plus: KF3CT Assay for Interferon-gamma inducible Protein 10 (IP10) Biomarker Activity (AID 2283068); conditions: primary human keratinocytes with fibroblasts; actives raise or lower the signal
How it was run: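 Human keratinocyte plus foreskin fibroblast primary co-culture exposed to test chemical for 24 h; IP-10 measured by ELISA. Concentration-response fitted bidirectionally against DMSO control as baseline.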

[10] = BSK_KF3CT_SRB: Viability Assessment in the BioMAP Diversity Plus: KF3CT Assay (AID 2283069); conditions: primary human keratinocytes with fibroblasts;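 further: fitted for both signal gain and loss against DMSO baseline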
How it was run: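 Human keratinocyte and foreskin fibroblast co-culture exposed to chemical for 24 h. Total protein measured in parallel cultures by 0.1% sulforhodamine B staining after 10% TCA fixation, read at 560 nm; bidirectional fit relative to DMSO.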

Measured: AC50

CCCCCCOC(=O)c1ccccc1O
active: [1] 34.8 µM and 35.1 µM | [2] 40 µM and 44.8 µM | [3] 39.7 µM and 31.2 µM | [4] 18.2 µM and 21.3 µM | [5] 35.8 µM | [6] 33.1 µM and 35.3 µM | [7] 39.3 µM and 39.6 µM
inactive: [8] | [9] | [10]

CCCCCCCCCCCCCCCC[N+](C)(C)Cc1ccccc1
active: [1] 1.97 µM | [2] 5.13 µM | [3] 1.71 µM | [4] 3.62 µM | [5] 4.17 µM | [6] 1.91 µM | [7] 1.52 µM | [8] 6.06 µM | [9] 3.64 µM | [10] 5.1 µM

CCCCOCCOCCOC(=O)CCCCC(=O)OCCOCCOCCCC
inactive: all assays above

FC1CC(F)(F)C(F)(F)C1(F)F (stereo unspecified)
inactive: [1] | [2] | [3] | [4] | [5] | [6] | [7] | [8] | [9] | [10]
active: [2] 21.1 µM

CCCCNc1ccccc1
inactive: all assays above

C=CC(F)(F)C(F)(F)C(F)(F)C(F)(F)C(F)(F)C(F)(F)C(F)(F)C(F)(F)C=C
inactive: [1] | [2] | [3] | [4] | [5] | [6] | [7] | [8] | [9] | [10]
active: [2] 3.33 µM

O=C(Cl)C(F)(F)C(F)(F)C(F)(F)C(F)(F)C(F)(F)C(F)(F)C(F)(F)C(F)(F)F
active: [2] 8.08 µM and 15.7 µM and 10.9 µM | [4] 21.7 µM and 44.1 µM and 30 µM | [6] 50.4 µM and 47.9 µM and 47 µM | [7] 47.5 µM and 48.5 µM and 54.6 µM | [9] 20.3 µM and 30 µM
inactive: [1] | [3] | [5] | [8] | [9] | [10]

FC(F)(Br)C(F)(F)C(F)(F)C(F)(F)C(F)(F)C(F)(F)Br
inactive: all assays above

O=S(=O)(OCC(F)F)C(F)(F)F
active: [7] 1.42 µM
inactive: [1] | [2] | [3] | [4] | [5] | [6] | [7] | [8] | [9] | [10]

OCCCC(F)(F)C(F)(F)C(F)(F)C(F)(F)C(F)(F)C(F)(F)C(F)(F)F
active: [1] 15.6 µM and 16.6 µM | [2] 18.3 µM and 17.2 µM | [3] 14.6 µM and 14.4 µM | [4] 16.3 µM and 14.6 µM | [5] 13 µM and 15 µM | [6] 11 µM and 9.2 µM | [7] 15.3 µM and 14.9 µM | [8] 28.3 µM and 47.3 µM | [9] 23.9 µM and 49.7 µM | [10] 24.2 µM and 49 µM

CC(CCl)OP(=O)(OC(C)CCl)OC(C)CCl (stereo unspecified)
active: [7] 0.0159 µM
inactive: all other assays above

OCCCC(F)(F)C(F)(F)C(F)(F)F
inactive: all assays above

CCCCC(CC)COP(=O)(O)OCC(CC)CCCC (stereo unspecified)
active: [1] 33.9 µM and 31.3 µM | [2] 30.6 µM and 29.9 µM | [3] 30.8 µM | [4] 31.6 µM | [5] 12 µM and 13.7 µM | [6] 37.6 µM and 32 µM | [7] 27.5 µM and 33.5 µM | [9] 26.5 µM and 27.2 µM
inactive: [3] | [4] | [8] | [10]

N=C(N)C(F)(F)C(F)(F)C(F)(F)C(F)(F)C(F)(F)C(F)(F)C(F)(F)F
inactive: [2] | [3] | [4] | [5] | [8] | [9] | [10]
active: [1] 40.9 µM and 37.2 µM | [2] 54.4 µM | [4] 46 µM | [6] 30 µM and 18 µM | [7] 55.3 µM and 54.2 µM

O=C(O)C=C(C(F)(F)F)C(F)(F)F
inactive: [1] | [2] | [3] | [4] | [5] | [7] | [8] | [9] | [10]
active: [3] 0.967 µM | [6] 13.1 µM and 22.2 µM | [7] 22.6 µM

O=C(O)C(F)(F)C(F)(F)C(F)(F)C(F)(F)C(F)(F)C(F)(F)C(F)(F)C(F)(F)C(F)(F)C(F)F
inactive: [1] | [3] | [5] | [8]
active: [1] 11 µM | [2] 54 µM and 7.25 µM | [4] 9.87 µM and 5.95 µM | [6] 15.3 µM and 5.95 µM | [7] 45.6 µM and 46 µM | [9] 27.6 µM and 23.7 µM | [10] 52.4 µM and 49.3 µM
